Experimental data published in PubChem BioAssay (NCATS).
Records with an inconclusive call do not appear. Where a call stands in place of a potency, no number is given. Calls of active or inactive are those of the source. The call rests on the fitted dose curve; in most records, active means well fitted inhibition curve with a large enough effect; inconclusive means small, poorly fitted or top-dose-only effect, or effect the other way; inactive means flat fitted curve, though single readings scatter.

molecular target: ATP-dependent 6-phosphofructokinase (Trypanosoma brucei brucei) (UniProt O15648); test: qHTS Assay to Find Inhibitors of T. brucei phosphofructokinase: hit validation (AID 492961);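 further: luminescence reports ADP formed as PFK phosphorylates fructose-6-phosphate with ATP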; conditions: T. brucei PFK, ADP-Glo luminescence; series mostly up to 51.4 µM
How it was run: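 Percent activity derived from corrected luminescence, normalized between 0x and 1x enzyme controls, then fitted to concentration-response curves. Conditions: 1.25 nM PFK, 0.1 mM ATP, 0.5 mM F6P, 45 min RT.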

Sequence of ATP-dependent 6-phosphofructokinase (Trypanosoma brucei brucei) (O15648 whole entry, looked up): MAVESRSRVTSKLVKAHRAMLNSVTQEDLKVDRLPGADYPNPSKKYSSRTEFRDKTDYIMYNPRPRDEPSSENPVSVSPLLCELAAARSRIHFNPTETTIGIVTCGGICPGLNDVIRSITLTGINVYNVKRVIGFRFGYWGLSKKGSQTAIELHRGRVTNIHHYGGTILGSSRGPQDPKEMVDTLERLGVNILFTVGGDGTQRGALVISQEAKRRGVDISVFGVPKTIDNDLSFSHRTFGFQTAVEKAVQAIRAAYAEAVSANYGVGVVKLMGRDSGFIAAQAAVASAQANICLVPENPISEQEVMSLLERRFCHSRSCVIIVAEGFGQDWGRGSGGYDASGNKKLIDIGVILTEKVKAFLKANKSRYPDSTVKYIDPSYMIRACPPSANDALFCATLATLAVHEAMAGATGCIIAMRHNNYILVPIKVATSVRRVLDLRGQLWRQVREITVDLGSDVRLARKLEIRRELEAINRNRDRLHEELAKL

SMILES | Potency
Clc1cccc(C(c2ccc3nc[nH]c3c2)n2ccnc2)c1 (configuration not stated) | inactive
Cc1ccc(O)c([C@H](CCN(C(C)C)C(C)C)c2ccccc2)c1 | inactive
C#C[C@]1(O)CC[C@H]2[C@@H]3CCC4=Cc5oncc5C[C@]4(C)[C@H]3CC[C@@]21C | inactive
CCOc1ccccc1OCCN[C@H](C)Cc1ccc(OC)c(S(N)(=O)=O)c1 | inactive
CC(=O)Oc1ccc(C)cc1 | inactive
COc1ccc(C(=O)c2ccccc2O)c(O)c1 | inactive
O=C(O)P(=O)(O)O | inactive
C#C[C@]1(O)CC[C@H]2[C@@H]3CCc4cc(OC)ccc4[C@H]3CC[C@@]21C | inactive
CCOC(=O)c1ccc(N)cc1 | inactive
CCC(C(=O)OCCOCCN(CC)CC)c1ccccc1 (configuration not stated) | inactive
O=C(O)C(Cc1cc(I)c(O)c(I)c1)c1ccccc1 (configuration not stated) | inactive
Cc1cc(C)cc(OCC2CNC(=O)O2)c1 (configuration not stated) | inactive
O=C(O)Cc1csc(-c2ccc(Cl)cc2)n1 | inactive
CCc1ccc(C(=O)C(C)CN2CCCCC2)cc1 (configuration not stated) | inactive
CC(=O)Nc1ccc(OC(=O)c2ccccc2OC(C)=O)cc1 | inactive
CN1CCN(C2=Nc3ccccc3Sc3ccc(Cl)cc32)CC1 | inactive
CCCCCCCCCCCCSCCOCCO | inactive
CC(C)[N+](C)(C)CC(O)COc1cccc2ccccc12 (configuration not stated) | inactive
CCCCC(CC)COC(=O)c1ccc(N(C)C)cc1 (configuration not stated) | inactive

SMILES | Potency
Cc1ccccc1OCC(O)CO (configuration not stated) | inactive
C[N+]1(CC2COC(c3ccccc3)(C3CCCCC3)O2)CCCCC1 (configuration not stated) | inactive
NC(=O)n1c(O)c(C(=O)c2cccs2)c2cc(Cl)ccc21 | inactive
CC(C)(C)CC(C)(C)c1ccc(O)c(-n2nc3ccccc3n2)c1 | inactive
CN1CCN(C2=Nc3cc(F)ccc3Cc3ccccc32)CC1 | inactive
COc1cc(C(=S)N2CCOCC2)ccc1O | inactive
NS(=O)(=O)c1ccc(Cl)c(S(N)(=O)=O)c1 | inactive
Cn1c(=O)c2[nH]c(Br)nc2n(C)c1=O | inactive
CN1CCN(c2cc3c(cc2F)c(=O)c(C(=O)O)cn3-c2ccc(F)cc2)CC1 | inactive
N#CCC(=O)NN | inactive
CC(C)(Cc1c[nH]c2ccccc12)NCC(O)COc1ccccc1C#N (configuration not stated) | inactive
O[C@@H](c1cc(C(F)(F)F)nc2c(C(F)(F)F)cccc12)[C@H]1CCCCN1 | inactive
FC1(F)C(F)(F)C(F)(F)C2(F)C(F)(F)C(F)(F)C(F)(F)C(F)(F)C2(F)C1(F)F (configuration not stated) | inactive
CCC1Nc2cc(Cl)c(S(N)(=O)=O)cc2S(=O)(=O)N1 (configuration not stated) | inactive
CCCCCCCCCCCCCCCCO | inactive
Cc1cc2c(OCC(CNC(C)(C)C)OC(=O)c3ccccc3)cccc2[nH]1 (configuration not stated) | inactive
CC(=O)NO | inactive
CC1(COc2ccc(CC3SC(=O)NC3=O)cc2)CCCCC1 (configuration not stated) | inactive
